The supplement of paper PMC12645437, “Orthogonal IMiD-Degron Pairs Induce Selective Protein Degradation in Cells” (ACS Chemical Biology, 2025)
Whole data set: some 8,300 sequences, median “log2 fold change of degron read counts, EGFP-low vs EGFP+ sorted cells (limma voom), compound-induced degradation” near -1.1, cut for the highest 2% near 3.2. The sample as a whole holds a higher share of the highest values than the screen did.

T1: CRBN, Q96SW2
T1 chain: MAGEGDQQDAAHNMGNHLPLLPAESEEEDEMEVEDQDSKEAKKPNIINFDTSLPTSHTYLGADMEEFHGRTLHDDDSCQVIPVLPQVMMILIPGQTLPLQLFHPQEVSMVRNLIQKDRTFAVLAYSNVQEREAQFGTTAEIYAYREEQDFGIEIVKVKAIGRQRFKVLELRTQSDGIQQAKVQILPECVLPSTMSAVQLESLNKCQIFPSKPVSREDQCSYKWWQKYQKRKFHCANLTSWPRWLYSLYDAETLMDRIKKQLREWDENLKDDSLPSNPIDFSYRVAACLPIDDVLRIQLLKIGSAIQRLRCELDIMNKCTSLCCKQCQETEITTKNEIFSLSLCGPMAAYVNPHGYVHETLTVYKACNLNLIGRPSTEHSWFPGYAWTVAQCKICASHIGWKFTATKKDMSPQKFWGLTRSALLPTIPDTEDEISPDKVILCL


Target: T1, CRBN, Q96SW2
Test: log2 fold change of degron read counts, EGFP-low vs EGFP+ sorted cells (limma voom), compound-induced degradation; higher = more compound-induced degradation of the degron-EGFP fusion; degrons are variants of IKZF1/3 zinc finger 2; compound dose not given here
Settings: Jurkat, 18 h
[1] = compound: compound 19 (5-tert-butyl-thalidomide)
[2] = compound: compound 22 (5-morpholino-thalidomide)
[3] = compound: compound 33 (diphenyl IMiD analogue)
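Further: pooled lentiviral library of zinc finger degron-EGFP fusions in mCherry-positive Jurkat cells, FACS-sorted after compound exposure, with degron abundance counted by next-generation sequencing.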

| Sequence | log2 fold change of degron read counts [1] | log2 fold change of degron read counts [2] | log2 fold change of degron read counts [3] | log2 fold change of degron read counts (compound: thalidomide) |
| --- | --- | --- | --- | --- |
| LDCPICGFACTQKGNLLRHIKL [46L_47D_49P_50I_52G_53F_54A_55C_67L_, Q9UKT9] | 0.373 | -0.371 | 0.648 | 1.61 |
| LSCPICGFACTQKGNLLRHIKL [46L_47S_49P_50I_52G_53F_54A_55C_67L_, Q9UKT9] | 2.81 | 2.91 | 2.59 | 2.54 |
| LTCPICGFACTQKGNLLRHIKL [46L_47T_49P_50I_52G_53F_54A_55C_67L_, Q9UKT9] | 2.49 | 3.12 | 2.65 | 3.02 |
| LFCPICGFACTQKGNLLRHIKL [46L_47F_49P_50I_52G_53F_54A_55C_67L_, Q9UKT9] | 3.05 | 3.52 | 2.44 | 1.94 |
| LRCPICGFACTQKGNLLRHIKL [46L_47R_49P_50I_52G_53F_54A_55C_67L_, Q9UKT9] | 2.16 | 2.14 | 2.39 | 2.57 |
| LCCPICGFACTQKGNLLRHIKL [46L_47C_49P_50I_52G_53F_54A_55C_67L_, Q9UKT9] | 2.49 | 2.68 | 2.8 | 2.77 |
| LYCPICGFACTQKGNLLRHIKL [46L_47Y_49P_50I_52G_53F_54A_55C_67L_, Q9UKT9] | 2.98 | 3.33 | 2.6 | 1.77 |
| LACPICGFACTQKGNLLRHIKL [46L_47A_49P_50I_52G_53F_54A_55C_67L_, Q9UKT9] | 3.6 | 2.95 | 2.05 | 2.43 |
| LVCPICGFACTQKGNLLRHIKL [46L_47V_49P_50I_52G_53F_54A_55C_67L_, Q9UKT9] | 1.96 | 3.25 | 2.26 | 3.56 |
| LECPICGFACTQKGNLLRHIKL [46L_47E_49P_50I_52G_53F_54A_55C_67L_, Q9UKT9] | 1.75 | -0.131 | 2.17 | 3.17 |
| LKCPICGFACTQKGNLLRHIKL [46L_47K_49P_50I_52G_53F_54A_55C_67L_, Q9UKT9] | 1.2 | -0.283 | -0.872 | 1.19 |
| LNCPICGFACTQKGNLLRHIKL [46L_47N_49P_50I_52G_53F_54A_55C_67L_, Q9UKT9] | 2.3 | 1.32 | 1.06 | 1.78 |
| FKCNICGATFTQKGNLLRHIKL [46F_47K_49N_50I_52G_53A_54T_55F_67L_, Q9UKT9] | -2.19 | -2.52 | -3.31 | -1.21 |
| FACDICGAGFTQKGNLLRHIKL [46F_47A_49D_50I_52G_53A_54G_55F_67L_, Q9UKT9] | 2.54 | 0.463 | -0.84 | -1.45 |
| FECPICGRFFTQKGNLLRHIKL [46F_47E_49P_50I_52G_53R_54F_55F_67L_, Q9UKT9] | -1.85 | -1.84 | -0.566 | 0.632 |
| FFCEICGHTFTQKGNLLRHIKL [46F_47F_49E_50I_52G_53H_54T_55F_67L_, Q9UKT9] | -2.85 | -2.26 | -2.37 | -2.09 |

| Sequence | log2 fold change of degron read counts [1] | log2 fold change of degron read counts [2] | log2 fold change of degron read counts [3] | log2 fold change of degron read counts (compound: thalidomide) |
| --- | --- | --- | --- | --- |
| FYCEQCGALFTQKGNLLRHIKL [46F_47Y_49E_50Q_52G_53A_54L_55F_67L_, Q9UKT9] | -0.0809 | 0.128 | -0.131 | -1.75 |
| FYCPICGRAFTQKGNLLRHIKL [46F_47Y_49P_50I_52G_53R_54A_55F_67L_, Q9UKT9] | -3.1 | -2.69 | -2.69 | -3.4 |
| FHCPQCGATFTQKGNLLRHIKL [46F_47H_49P_50Q_52G_53A_54T_55F_67L_, Q9UKT9] | -1.34 | -1.81 | 0.0255 | -1.77 |
| FRCDVCGAEFTQKGNLLRHIKL [46F_47R_49D_50V_52G_53A_54E_55F_67L_, Q9UKT9] | -2.43 | -1.82 | 0.12 | -1.26 |
| FMCDVCGATFTQKGNLLRHIKL [46F_47M_49D_50V_52G_53A_54T_55F_67L_, Q9UKT9] | -2.12 | -2.03 | 0.562 | -1.29 |
| FICPICGALFTQKGNLLRHIKL [46F_47I_49P_50I_52G_53A_54L_55F_67L_, Q9UKT9] | -1.19 | 0.987 | 1.39 | 1.34 |
| LGCPICGFACTQKGNLLRHIKL [46L_47G_49P_50I_52G_53F_54A_55C_67L_, Q9UKT9] | 3.1 | 2.1 | 1.7 | 1.09 |
| LFCPICGFGCTQKGNLLRHIKL [46L_47F_49P_50I_52G_53F_54G_55C_67L_, Q9UKT9] | 3.06 | 2.74 | 2.03 | 1.48 |
| LQCPICGFACTQKGNLLRHIKL [46L_47Q_49P_50I_52G_53F_54A_55C_67L_, Q9UKT9] | 2.66 | 2.96 | 2.47 | 3.55 |
| LMCPICGFACTQKGNLLRHIKL [46L_47M_49P_50I_52G_53F_54A_55C_67L_, Q9UKT9] | 1.55 | 2.48 | 2.86 | 2.97 |
| LRCPICGFGCTQKGNLLRHIKL [46L_47R_49P_50I_52G_53F_54G_55C_67L_, Q9UKT9] | 2.74 | 2.14 | 2.33 | 2.47 |
| LLCPICGFACTQKGNLLRHIKL [46L_47L_49P_50I_52G_53F_54A_55C_67L_, Q9UKT9] | 0.701 | 0.253 | 1.48 | 1.92 |
| LWCPICGFACTQKGNLLRHIKL [46L_47W_49P_50I_52G_53F_54A_55C_67L_, Q9UKT9] | 2.95 | 3.32 | 2.72 | 1.84 |
| LYCPICGFGCTQKGNLLRHIKL [46L_47Y_49P_50I_52G_53F_54G_55C_67L_, Q9UKT9] | 3.31 | 2.96 | 2.48 | 1.46 |
| LICPICGFACTQKGNLLRHIKL [46L_47I_49P_50I_52G_53F_54A_55C_67L_, Q9UKT9] | 0.747 | 2.69 | 1.82 | 2.87 |
